This passage reports z-score results from PubChem BioAssay AID1508600 (Functional Genomics Laboratory (NCATS/FGL), 2020).

In all, about 53,000 sequences went through this assay and about 3,700 (7%) were called active. The sample as a whole holds a higher share of actives than the screen did. Unmarked numbers belong to inactive results.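 Rule for the calls: active = gene knockdowns whose robust z-score for IL-1 alpha signal is at least 2 or at most -2, so actives lie on both sides; inactive = the rest.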

This experiment in a line: Components of the Cytosolic LPS Sensing Pathway: Gene Identification via Genome-wide siRNA Screen.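 Note: robust z of the log signal after scaling to non-targeting control siRNA wells of the plate.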 The settings on record: RAW264.7 macrophages, IL-1a HTRF, actives lie on both sides, screened at 100 nM (by protocol), cells primed 5 h with Pam3CSK4 first. The procedure, abridged: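 IL-1a HTRF of supernatants after 24 hour LipidA transfection of Pam3CSK4-primed (5 hours) RAW264.7 cells, 48h post-siRNA transfection (100 nM). Scores: percent of plate negative-control median, then log-based robust z-score.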
Take GCCUAUGUAAAUAGUGCUGTT against Mt3: the z-score was 0.549.
The same measure for “GGUGCAAGAUAGUACGAUGTT against Gle1”: -0.649; for GCCAGCUAAAGAAGUCUAUTT against Gpr17: 2.81 (active).
For GGUGUUGGAGACCAUGGAUTT against Clcn6 the value was 0.829; for GGUUAUUGGCACUUUUAGATT against Ect2, 0.0504.
For GGUGUGUUAAGGUUUUUAATT against Marchf1, the z-score is 3.68 (active).
The same measure for GCUGAUGGUAAAUUCACAGTT against Serpinb3c: -1.01.
For GGUGGAGUCUGAACUUAAUTT against Nfatc4 the value was -0.0623; for GGUGACUGAAAUCAAACACTT against Il9r, -1.71; for “GGGACAGAUACUAAACUCUTT against Wfdc2”, 3.49 (active).
For GGGAAAGAUAAAUGUUUCCTT against Gucy1b1 the value was 1.89.
Turning to GCAAGACUGAAAAUCCUGATT against Timm8a2, the z-score is -1.2.
For GGCACUGAGGUUGUUCAGGTT against Eif3h the value was 0.806; for GGAAGAGCCAGUGGUAUAATT against Ccdc171, 0.164.
The same measure for GGAGUACGUGAUUGCUCUGTT against Rcvrn: -2.45 (active); for GGUGGAACAGGCAGAAUUCTT against Syn2: 1.92; for CCUACUAUACAAUUCUGCUTT against Clns1a: 0.556.
Regarding GCCUCUUCAAUCACAUUUATT against Atp6v0a4, the z-score is 3.27 (active).
In the case of CCGCUGCAUAGCAUGUACATT against Dusp23, the z-score was 0.901.
The same measure for GGAAUCGGUGUAUUCGUUUTT against Sectm1b: 0.593.
For GGGCUCUAACAUCUUAUACTT against Tbc1d31 the value was 1.54; for GGAAACUCCCUGAACCGGATT against Zcrb1, 2.26 (active).
For CCUACUGGAAAAGAUAAUUTT against Stfa1 the value was 1.82.
GAAAAAUCAUGAAGCCAUATT against Olfr203: the z-score is -0.0109.
For GGCAACUGACUAUUUAUUATT against Kcnk13 the value was 0.558; for GGGCAAAUGAUAUAAGGAUTT against Ndufa12, -0.585; for UUAUGCUGACCUCUAUCUUTT against Akr1c19, 2.33 (active).
The same measure for GGUUGAUUCUUAAAUUGUGTT against Slc6a5: 0.331; for CCAACUGUUGGUGAUGAUGTT against Cpsf6: -2.05 (active).
For GGAAAUCGAUUCUCAUGAUTT against St6gal2 the value was 0.00146.
Consider CGGUAUCUACAUCAUAAACTT against Rpsa, for which the z-score is 0.172.
The same measure for GAAAAUGGUCACUACUGAGTT against S100a8: -0.0863; for GGCCUCCUAAGAGGACUCATT against Dach1: -1.11.
For GGUAUGGAUCAAGGUUCUUTT against Gja6 the value was 3.21 (active); for GGAAUAUGUCACCAACAAGTT against Akap8l, -0.896; for CGUGAUGGGACUUGAGAAGTT against Teddm1a, -0.454.
The same measure for GCAGGCUCUGCAUGAAGCATT against Alpl: -0.213; for GGCCUUUGAUGACAUGUACTT against Bpifb1: -0.378.
As to GGAAGUGUAUUCAAGAAGUTT against Tapt1, the z-score is 3.02 (active).
For GGUGUUGUGGAAUAUUUAATT against Cnot6l the value was 1.23; for GGUGGUUCUCAGCUGUGUATT against Arhgef18, -1.08; for GGGUUUAAUCAUGAUAGAATT against Tet2, -0.583.
The same measure for CGCAAGAGUUCCUUUUUUUTT against Sla: 0.671.
The same measure for GGAGUUUCUGGAAUGCAGGTT against Sec22c: 0.741.
Turning to GGAAUGGGAUAGAUUUGUUTT against Ung, the z-score is 2.51 (active).
For GCUUUUGCUACAAGUGUAUTT against Cop1 the value was -0.593.
As for CGCUUUAGUGACUUUCAAATT against Metrnl, the z-score was -0.583.
For GGAAAGUUGUGAACUCUAATT against Olfr1157 the value was 0.583; for GCUGCCAUUUCGCCAAUCUTT against Mfap4, -2.65 (active).
The same measure for GGAACAGUUCAAGUGAAGCTT against Sertad2: -0.0174.
The same measure for GCUGCCUCUCACCAAGUAUTT against Creb3l3: -1.43; for GGUCCCAGUCUAUGAAAACTT against Pym1: 1.81.
For the sequence GGUACUGUUGCGCUUUGCUTT against Ciao3, the z-score was 1.47.
The same measure for GGGUGAACUCGGACAUUGATT against Spata19: -0.754.
For GGACUACCUGUGUAUGCUCTT against Dcaf12l1 the value was 1.3.
For GGAGGAAGAGGAGAAUCUATT against Supt6 the value was -2.57 (active); for GCAUAGCUAACUCAGCAUATT against Map2k2, 1.09; for GGUAUUGGGUUCCAUUAUATT against Mcmdc2, -0.197.
As to GGGUUGAAGUUUGUCGAAATT against Nlgn1, the z-score is 0.496.
For GGAACAUUGAAAGGAUUAATT against Smc3 the value was -1.9; for GCGGCAAGUGGACUUUUCATT against Dlc1, -1.09; for GGCCAUCAAGGUCUUUUCUTT against Washc1, -1.34.
For GGUUGUAUGUUGUGUGUUUTT against Cyrib the value was 2.36 (active); for GGAAUCUCGGAGGAAAACUTT against Hyou1, 1.99; for CGACUAGAGUUGUGUGAUATT against Uqcrh, 0.834.
For the sequence GGAGAAGGUUCACUCUGAUTT against Traf1, the z-score was -0.666.
The same measure for GGAAGUUUGCUCAAUCUCATT against Jarid2: 1.12; for CCAUUUCAGGCAUGAAGAATT against Tsga10: -1.13; for GGCAAAGUUGCCAGAUGAATT against Mettl23: 2.42 (active).
